Source: PubChem (Broad Institute)
The list is not random: actives were taken first. Their share in the collection is about 6.8%.
C diff HTS – blocks growth of Clostridium difficile | Clostridium difficile clinical isolate growth, OD600, 24 h; hits give low values | growth activity, negative = inhibition, % at 16 µg/mL (by protocol) | actives 0.25% (n = 86,000) | AID 1259249;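 active = mean growth activity at or below -80% and every replicate also at or below -80%; inconclusive = mean at or below -80% but some replicate above -80%; inactive = mean growth activity above -80%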
T cruzi growth – inhibitors of T. cruzi proliferation; inhibition, % at 8.34 µM; actives 5.9% (n = 77,000); T. cruzi beta-gal in NIH3T3, GalScreen luminescence, 90 h;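 active = mean inhibition above about 93%, with at least 55% of replicates each passing it, limit read from the data, passing the limit was not always enough; inconclusive = only one of those two conditions holds; inactive = neither condition holds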
Pf Dd2 inh – inhibitors of Plasmodium falciparum Dd2 growth; actives 2.3% (n = 94,000); activity change, % at 10 µM; P. falciparum Dd2 growth, SYBR Green, 72 h; hits give low values; in the data active = activity change below about -80%; inconclusive = no clear call, values can overlap the other calls
Large screens that a line does not name were inactive.

C[C@@H]1CCCCO[C@@H](CN(C)C(=O)Nc2cccc3ccccc23)[C@@H](C)CN([C@H](C)CO)C(=O)c2cc(NC(=O)Cc3ccccc3)ccc2O1	Pf Dd2 inh -84
C[C@H](CO)N1C[C@H](C)[C@H](CN(C)S(=O)(=O)c2cccc(F)c2)Oc2ncc(C#CC3CCCCC3)cc2C1=O	none (no result: T cruzi growth)
COc1ccc(CN(C)C[C@H]2OCCCC[C@H](C)Oc3ccc(NC(=O)Nc4ccc5c(c4)OCO5)cc3C(=O)N([C@@H](C)CO)C[C@H]2C)cc1	Pf Dd2 inh inconclusive (no result: C diff HTS)
C[C@@H]1CN([C@@H](C)CO)C(=O)c2cccc(NC(=O)C3CCCCC3)c2O[C@H]1CN(C)Cc1ccc(C(=O)Nc2ccccc2N)cc1	Pf Dd2 inh -87
COc1ccc(S(=O)(=O)N(C)C[C@H]2Oc3cc(C#CC4CCCCC4)ccc3S(=O)(=O)N([C@H](C)CO)C[C@@H]2C)cc1	Pf Dd2 inh -85 (no result: C diff HTS)
COCC(=O)N1[C@@H](C#N)[C@H](c2ccccc2-c2ccccc2)[C@@H]1CO	Pf Dd2 inh -86.2 (no result: T cruzi growth)
CCCN(C)C[C@H]1OCCCC[C@@H](C)Oc2ccc(NC(=O)C3CCCCC3)cc2C(=O)N([C@H](C)CO)C[C@H]1C	none
O=C(Nc1ccccc1F)N1CCCCN2[C@H](CO)[C@H](c3ccc(-c4cccnc4)cc3)[C@H]2C1	none
O=C(NCCc1ccncc1)[C@H]1[C@H](CO)[C@H]2Cn3c(ccc(C4=CCCCC4)c3=O)[C@@H]1N2CC1CC1	none (no result: C diff HTS, Pf Dd2 inh)
O=S(=O)(c1cccs1)N1CCCCN2[C@H](CO)[C@H](c3ccc(-c4ccccc4)cc3)[C@H]2C1	none
COc1cccc(C#Cc2cnc3c(c2)C(=O)N([C@@H](C)CO)C[C@H](C)[C@H](CN(C)C(=O)C2CCCCC2)O3)c1	Pf Dd2 inh -82.6
C[C@H]1CN([C@@H](C)CO)C(=O)Cc2cc(NS(=O)(=O)c3cccs3)ccc2O[C@H]1CN(C)S(=O)(=O)c1cccs1	none (no result: C diff HTS)
CCCN1[C@@H]2c3ccc(-c4cccc(F)c4)c(=O)n3C[C@@H]2[C@@H](CO)[C@@H]1C(=O)N[C@@H](C)c1ccccc1	none (no result: Pf Dd2 inh)
C[C@H](O)C#Cc1ccc([C@H]2[C@@H](CO)N3CCCCN(C(=O)c4cccc(F)c4)C[C@H]23)cc1	none
CC(C)CC#Cc1cnc2c(c1)C(=O)N([C@@H](C)CO)C[C@H](C)[C@@H](CN(C)C(=O)Nc1ccccc1F)O2	none (no result: T cruzi growth)
C[C@@H]1CN([C@@H](C)CO)C(=O)c2cc(NC(=O)c3ccccc3)ccc2O[C@@H](C)CCCCO[C@@H]1CN(C)S(=O)(=O)c1ccc(Cl)cc1	Pf Dd2 inh -86
C[C@@H]1CN([C@@H](C)CO)S(=O)(=O)c2ccc(-c3ccccc3)cc2O[C@@H]1CN(C)C(=O)Nc1ccccc1F	none (no result: C diff HTS)
COc1ccc(S(=O)(=O)Nc2ccc3c(c2)C(=O)N([C@@H](C)CO)C[C@@H](C)[C@@H](CN(C)S(=O)(=O)c2ccc(C)cc2)OCCCC[C@H](C)O3)cc1	none (no result: C diff HTS, T cruzi growth)
C[C@H]1CCCCO[C@H](CN(C)CC2CCCCC2)[C@@H](C)CN([C@@H](C)CO)C(=O)c2cc(NC(=O)Nc3cccc4ccccc34)ccc2O1	Pf Dd2 inh -85.4
CNC(=O)C[C@H]1CC[C@H]2[C@@H](COc3ccc(NC(=O)Nc4cccc(F)c4)cc3C(=O)N2C)O1	none
O=C(Nc1ccccc1Cl)N1[C@H](CO)[C@@H]2c3ccccc3NC[C@@H]21	none
C[C@H]1CN([C@@H](C)CO)C(=O)Cc2cc(NC(=O)Nc3ccc(C(F)(F)F)cc3)ccc2O[C@H]1CN(C)Cc1ccc(C(=O)Nc2ccccc2N)cc1	none
C[C@@H]1CCCCO[C@@H](CN(C)C(=O)Nc2ccc3c(c2)OCO3)[C@H](C)CN([C@@H](C)CO)C(=O)c2cc(NC(=O)NC3CCCCC3)ccc2O1	none
CC(C)(C)[S@@](=O)N1Cc2cc(C(=O)NCCc3ccncc3)nc(-c3cccc(-c4ccccc4)c3)c2[C@H]1CCO	Pf Dd2 inh -85 (no result: T cruzi growth)
CO[C@H]1CN(C)C(=O)c2cc(NC(=O)Nc3ccc(Cl)c(Cl)c3)ccc2OC[C@@H](C)NC[C@H]1C	C diff HTS -97.4
CCCNC(=O)C[C@@H]1CC[C@H]2[C@@H](COC[C@H](O)CN2C(=O)Nc2ccccc2OC)O1	none (no result: C diff HTS)
C[C@H]1CN([C@@H](C)CO)C(=O)c2cccc(NC(=O)C3CC3)c2O[C@@H]1CN(C)Cc1ccc(C(=O)Nc2ccccc2N)cc1	none
C[C@H](CO)N1C[C@H](C)[C@H](CN(C)S(=O)(=O)c2cn(C)cn2)Oc2ncc(C#Cc3ccc(F)cc3)cc2C1=O	none
C[C@@H]1CN([C@@H](C)CO)C(=O)Cc2cc(NC(=O)Nc3ccccc3)ccc2O[C@H]1CN(C)S(=O)(=O)c1ccccc1	none
C[C@@H]1CN([C@@H](C)CO)C(=O)c2c(c3ccccc3n2C)-c2ccccc2CO[C@H]1CN(C)C(=O)Nc1ccccc1C(F)(F)F	Pf Dd2 inh -90 (no result: T cruzi growth)
CNC(=O)C[C@@H]1CC[C@H]2[C@H](COc3ccc(NC(=O)c4cnccn4)cc3C(=O)N2C)O1	none
CCCNC(=O)N1[C@H](CO)[C@H](c2ccccc2)[C@H]1CNC(=O)c1ccccc1	none
CC(C)CC#Cc1cnc2c(c1)C(=O)N([C@@H](C)CO)C[C@@H](C)[C@H](CN(C)C(=O)Cc1cccnc1)O2	none
COc1ccc(C#Cc2ccc3c(c2)O[C@@H](CN(C)S(=O)(=O)c2ccccc2F)[C@@H](C)CN([C@@H](C)CO)S3(=O)=O)cc1	Pf Dd2 inh -90.1 (no result: T cruzi growth)
C[C@@H]1CCCCO[C@@H](CN(C)C(=O)c2ccccc2)[C@H](C)CN([C@@H](C)CO)C(=O)c2cc(NC(=O)CCC(F)(F)F)ccc2O1	none
CC(C)C#Cc1cnc2c(c1)C(=O)N([C@@H](C)CO)C[C@@H](C)[C@H](CN(C)C(=O)c1ccccc1F)O2	none
COc1ccc2c3c(n(C)c2c1)[C@@H](CO)N(Cc1ccccc1F)CC31CCN(CC2CC2)CC1	Pf Dd2 inh -88 (no result: T cruzi growth)
COc1cc(CN2CC3(CN(C(=O)c4ccc5c(c4)OCO5)C3)c3c(n(C)c4cc(OC)ccc34)[C@@H]2CO)cc(OC)c1	none (no result: T cruzi growth)
COc1ccc(NC(=O)N(C)C[C@H]2OCCCC[C@@H](C)Oc3ccc(NC(=O)Nc4ccc(C(F)(F)F)cc4)cc3C(=O)N([C@H](C)CO)C[C@H]2C)cc1	T cruzi growth 116, Pf Dd2 inh -83
